# Bioassay records (PubChem BioAssay)
# GDH-TPI inh – GDH-TPI coupling enzyme inhibitors, primary screen, artefact control for M. tuberculosis FBA inhibitor project, biochemical, absorbance, full deck. GDH-TPI coupled enzyme counterscreen, NADH absorbance. AID 588335, 2011. inhibition, % at 4.8 µM. 1.2% of 360,000 active; in the data active = inhibition above about 30%;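 note: 0% = DMSO wells and 100% = wells lacking the enzyme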
# DUSP3 inh – VHR1 phosphatase inhibitors, primary screen, biochemical, absorbance, uHTS; Dual specificity protein phosphatase 3 (Homo sapiens), P51452; recombinant VHR phosphatase, pNPP absorbance; inhibition, % at 13.3 µM; 0.52% of 290,000 active; AID 1654, 2009; in the data active = inhibition above about 50%
# Target sequence (P51452 whole entry, looked up): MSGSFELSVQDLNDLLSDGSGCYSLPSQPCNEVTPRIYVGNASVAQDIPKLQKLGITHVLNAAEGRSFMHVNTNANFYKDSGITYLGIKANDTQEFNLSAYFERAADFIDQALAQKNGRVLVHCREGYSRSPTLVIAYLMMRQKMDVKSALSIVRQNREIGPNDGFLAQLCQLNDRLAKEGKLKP
# Mtb betalactam – beta-lactam sensitization of Mtb H37Rv, H37Rv; inhibition, % at 25 µM; M. tuberculosis H37Rv growth with meropenem, percent inhibition; 0.27% of 330,000 active; AID 434955, 2010; call rule not given here;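 note: growth measured after seven days incubation then overnight dye step; 0% = bacteria only wells and 100% = bacteria with antibiotic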
# Mtb hypoxia rep – PubChem AID 1159583; M. tuberculosis hypoxia-regulated fluorescent reporter, fluorescence; 0.1% of 300,000 active; fluorescence inhibition, % (no concentration beside the values); in the data active = fluorescence inhibition mostly above about 23%, no sharp cut-off; inactive = mostly below about 17%
# Mtb FBA inh – Mtb FBA enzyme inhibitors, primary screen, biochemical, fluorescence, strain H37Rv; Fructose-bisphosphate aldolase (Mycobacterium tuberculosis (strain ATCC 25618 / H37Rv)), …; purified M. tuberculosis FBA, fluorescence read-out; inhibition, % at 1 µM; 2.3% of 360,000 active; AID 588726, 2011; in the data active = inhibition above about 27%;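 note: 0% = vehicle and 100% = reference inhibitor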
# Target sequence (P9WQA3 whole entry, looked up): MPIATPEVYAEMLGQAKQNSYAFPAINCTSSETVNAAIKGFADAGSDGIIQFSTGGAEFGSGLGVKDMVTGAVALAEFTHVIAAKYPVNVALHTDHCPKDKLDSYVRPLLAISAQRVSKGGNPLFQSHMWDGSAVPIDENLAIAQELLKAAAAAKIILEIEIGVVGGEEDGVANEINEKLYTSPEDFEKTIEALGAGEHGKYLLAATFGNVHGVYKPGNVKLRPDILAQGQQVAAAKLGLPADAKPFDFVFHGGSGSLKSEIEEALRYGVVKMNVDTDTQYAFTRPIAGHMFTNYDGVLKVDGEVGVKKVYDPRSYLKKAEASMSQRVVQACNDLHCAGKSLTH
# Numbers without * were called inactive; ? = inconclusive; . = not tested or not shown; + = active, no number. Only some compounds are listed: those with a hit (about 3.6% of all), similar ones and a draw of the others.
SMILES,GDH-TPI inh,DUSP3 inh,Mtb betalactam,Mtb hypoxia rep,Mtb FBA inh
CCOC(=O)c1sc(NC(=O)/C=C/c2ccccc2)nc1C,0.8,0.5,-5.1,10.6,0.9
CCOCCCNC(=S)NCCCNc1nc2ccc(C)cc2cc1C#N,.,22.3,24.6,.,.
S=c1[nH]nc(-c2ccc3ccccc3n2)n1-c1ccccc1,16.0,17.6,-9.3,-2.4,2.3
CC(C)CC(=O)Nc1ccc(-c2cn3cccnc3n2)cc1,23.5,0.1,-4.7,-7.6,+
CC1(C)CC(=O)C=C(c2cc3ccccc3s2)C1,30.2,.,19.1,4.5,10.0
CSCC[C@H](NC(=O)[C@@H]1Cc2ccccc2CN1)C(=O)NCC1CCC(C(=O)O)CC1 (stereo partly specified),.,.,.,-0.7,.
Cn1c(-c2ccccc2)c(C=O)c2ccccc21,3.3,1.9,0.9,19.5,-0.3
N#C/C(=C\c1ccc(OCc2ccc(F)cc2)cc1)C(=O)Nc1cccc(C(=O)O)c1,72.7*,43.0,47.6,.,-6.1
CC(CCC=CC(=O)O)OC1OC(C)C(O)CC1O (stereo unspecified),.,.,.,1.2,.
N#Cc1c(N)n(CCCN2CCOCC2)c2nc3ccccc3nc12,18.2,39.8,-1.6,.,192.3*
C=CCn1c(SCC(=O)Nc2ccc(C(=O)OCC)cc2)nnc1-c1cccs1,-0.9,-2.1,-4.7,.,-2.8
CC=C(NC(C)=O)c1ccccc1,.,.,.,8.8,.
Cc1ccc(S(=O)(=O)N=C(c2ccc(F)cc2)N(C)C)cc1,.,.,.,-1.9,.
O=C(O)CCn1cc(/C=C\C(=O)c2ccc(Cl)cc2)c(-c2cccc(Br)c2)n1,38.3*,7.6,-0.4,2.3,0.7
Cc1cc(N(CCCl)CCCl)ccc1C=NNC(=O)c1cccnc1,50.9*,.,.,12.4,2.8
COc1ccc(OCC(=O)NC(=S)Nc2ccc(N3CCOCC3)c(Cl)c2)cc1,-2.5,21.8,-14.0,38.1*,-0.8
N#CCCCCn1ccc(NC(=O)c2ccc(Cl)cc2O)n1,32.0*,.,-7.9,-11.7,12.3
S=c1[nH]nc(-c2cc3ccccc3o2)n1Cc1ccccc1,19.8,3.3,4.0,-0.6,132.1*
COC(=O)c1nnn(CC(=O)NC(=O)Nc2cccc(Cl)c2C)c1C(=O)OC,7.3,50.6*,-3.6,.,1.0
O=C1NC(=O)N(c2ccccc2)C(=O)/C1=C\c1ccc2c3c(cccc13)CC2,.,14.7,7.9,.,.
O=C(NCc1ccccc1)c1cc2ccc(O)cc2oc1=O,0.0,0.7,-6.0,2.3,+
CC1CCCC(C)N1CC(O)COCC1COc2ccccc2O1 (stereo unspecified),8.5,55.2*,3.2,.,0.1
Nc1ccc(O)c(-c2nc3ccccc3s2)c1,22.8,33.8,-6.0,.,4.2
CC(C)Oc1cccc(C(=O)C2CCCN(C(=O)CCc3cnn(C)c3)C2)c1 (stereo unspecified),4.4,17.5,?,-0.2,0.5
COC(=O)c1cc(C(=O)OC)n(Cc2ccc(Cl)cc2Cl)n1,10.6,0.3,-6.3,8.6,2.7
SMILES,GDH-TPI inh,DUSP3 inh,Mtb betalactam,Mtb hypoxia rep,Mtb FBA inh
CC(=O)Nc1ccc2c3c(cccc13)C(=O)N(c1ccccc1)C2=O,12.3,21.9,8.1,5.3,+
Cc1occc1C(=O)NC(C)C1CCCO1 (stereo unspecified),-6.5,6.3,-1.4,4.2,33.2*
O=C(Nc1cccc(-c2cn3cccnc3n2)c1)c1ccco1,23.8,6.8,-1.7,-20.3,+
O=C1C(Cl)=C(N2CCOCC2)C(=O)N1c1ccccc1Cl,36.0*,2.8,94.5,-3.0,-1.2
CCOc1ccc(-c2nc(C#N)c(NCC(C)C)o2)cc1,17.7,29.4,99.3,8.5,155.6*
Cc1cccn2c(=O)c3cc(C(=O)NC(C)c4ccccc4)c(=N)n(CCCn4ccnc4)c3nc12 (stereo unspecified),-0.3,26.9,11.1,19.5,161.2*
CCOc1ccccc1C=NNc1ccnc(=O)[nH]1,.,.,.,-4.1,.
COc1ccc(-c2nc3c(n2O)CCc2c-3no[n+]2[O-])cc1,40.5*,8.7,-7.5,11.5,-2.9
CC(=O)Nc1cccc(-c2cccc3nccn23)c1,-2.5,.,.,.,158.6*
Cc1n[nH]c(=S)n1N=Cc1ccc(Br)o1,.,.,.,2.8,.
C(=Nc1cccc2c(N=Cc3ccco3)cccc12)c1ccco1,3.9,24.4,-5.3,.,61.6*
N=c1c(C(=O)NC2CCCC2)cc2c(=O)n3ccccc3nc2n1C1CCCC1,14.0,21.9,1.1,10.4,122.7*
CCOC(=O)C(C#N)=CN1CCNc2ccccc21,31.0*,.,.,12.3,2.2
CCc1ccc(-c2cnc3nc[nH]c(=O)c3n2)cc1,6.1,.,22.0,2.4,135.0*
O=C1NC(=O)N(Cc2ccc(F)cc2)C(=O)/C1=C\c1ccc(N2CCCC2)cc1,33.2*,13.1,-1.0,16.7,0.0
COc1ccc(-c2nc(C#N)c(NCc3ccco3)o2)cc1,-1.6,9.0,41.9,3.2,116.7*
COP1(=O)C=CC(N(Cc2ccccc2)S(=O)(=O)c2ccccc2[N+](=O)[O-])C(C)O1 (stereo unspecified),.,.,.,20.8,.
Cc1ccc(C=NNC(=O)c2cccnc2)o1,.,.,.,5.8,.
CCOc1cccc(/C=C/c2cc(C(=O)O)c3ccccc3n2)c1OC,48.1*,25.3,1.8,1.0,-7.5
Nc1nnc(/C=C/c2cccc([N+](=O)[O-])c2)s1,44.3*,-4.9,-1.6,0.3,0.4
COc1ccccc1-c1coc2c(CN3CCN(CCO)CC3)c(O)ccc2c1=O,16.4,.,-23.2,.,151.9*
N#Cc1nc(-c2ccccc2)oc1N1CCC(C(N)=O)CC1,15.2,-11.8,-4.0,4.4,+
Cc1c(CC(=O)NCCCO)c(=O)oc2cc3c(cc12)CCC(C)(C)O3,22.0,-16.2,-6.0,-7.3,182.8*
CC1Cc2cc(/C(O)=C3/C(=O)C(=O)N(CCCn4ccnc4)C3c3ccc(F)cc3)ccc2O1 (stereo unspecified),31.7*,5.3,-3.2,-2.9,2.3
Cc1nc2ccccn2c1C(=O)N/N=C/c1ccc(CNC(=O)C(=O)Nc2ccccc2)o1,37.6*,5.1,8.7,.,-0.1
SMILES,GDH-TPI inh,DUSP3 inh,Mtb betalactam,Mtb hypoxia rep,Mtb FBA inh
C=C(CCC(O)C(C)(C)O)C1CC[C@]2(C)C1CCC1[C@@]3(C)CCC(=O)C(C)(C)C3CC[C@]12C (stereo partly specified),.,.,.,14.0,.
CCOC(=O)N1CCC(NC(=S)Nc2ccc3nc(N4CCN(C)CC4)cc(C)c3c2)CC1,11.2,-6.2,6.4,-4.7,8.8
CC(CC(=O)Nc1ccc2c(c1)OCCO2)=NNC(=O)COc1ccccc1,.,.,.,6.8,.
C/C(=N\NC(=O)c1ccc(N2CCCC2=O)cc1)c1ccc(O)cc1O,33.2*,1.2,-0.6,.,3.0
COc1ccnc(-n2cccc2C=NO)c1C#N,.,.,.,-0.4,.
COc1ccc(OC)c(N=CC2=C(O)CC(C)(C)CC2=O)c1,38.5*,-4.0,24.5,6.2,2.9
